High-throughput results as filed in PubChem BioAssay.
Pf growth 96h – inhibits malaria parasite growth, 96 h; P. falciparum luciferase reporter growth, 96 h; hit rate 6.9% among 320,000; Potency, µM (titrated, usually from 28.7 µM), for inactives: at the top dose activity change, negative = inhibition, actives largely listed as inhibitors; also: potency is read from the fitted curve at half-maximal effect; % is scaled to controls: 0 for no effect and ±100 for the full control effect
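Plates of compound plus infected erythrocytes (2% hematocrit, 0.05% parasitemia final) incubate 96 hours, 37 C, 5% CO2. Detection reagent added; reduced luminescence from the parasites' luciferase reporter flags inhibition.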
HCV inhibitor – HCV inhibition | Huh7.5.1 HCVcc-Cre infection, luciferase reporter, 44 h | Potency, µM (top dose mostly 41.8 µM), without a hit: at the highest dose activity change, negative = inhibition, hits mostly inhibitors | hit rate 3.4% among 340,000; also: potency is read from the fitted curve at half-maximal effect; % is scaled to controls: 0 for no effect and ±100 for the full control effect
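HCVcc-Cre virus at an moi near 0.5 was added right after compound to cells cultured 4 h from seeding (1,000 cells/well). Luciferase activity was determined 44 h later, 15 min after substrate addition at RT.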
SARS PLpro yeast – inhibitors of SARS-CoV papain-like protease in yeast; S. cerevisiae expressing SARS-CoV PLpro, growth rescue; Potency, µM (top dose mostly 32.9 µM), without a hit: at the highest dose activity, positive = growth rescue, hits mostly activators; hit rate 0.19% among 330,000; calls by dose curve; also: potency is read from the fitted curve at half-maximal effect; 0% is about no effect; nearly all actives have a fitted effect of over 55% in size
Sm TGR inh – blocks Schistosoma mansoni thioredoxin glutathione reductase | hit rate 3% among 360,000 | Potency, µM (top dose mostly 114 µM), for inactives: at the highest dose activity change, negative = inhibition, hits mostly inhibitors | AID 485364 | Q962Y6 | purified TGR, DTNB reduction, TNB absorbance 405 nm; also: potency is read from the fitted curve at half-maximal effect; % is scaled to controls: 0 for no effect and ±100 for the full control effect; nearly all actives have a fitted effect of over 60% in size
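Kinetic colorimetric format: TGR-catalysed, NADPH-driven DTNB reduction monitored via TNB absorbance. Enzyme dispensed at 20 nM; compound exposure 15 min at room temperature before reaction start.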
Pf growth 48h – P. falciparum growth inhibition at 48 hours (one generation); P. falciparum luciferase growth in erythrocytes, 48 h; Potency, µM (series often up to 28.7 µM), for inactives: top-dose activity change, negative = inhibition, usual class: inhibitors; hit rate 5.9% among 310,000; also: potency is read from the fitted curve at half-maximal effect; % is scaled to controls: 0 for no effect and ±100 for the full control effect
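Luciferase-expressing parasites in RBCs, 2% Hct / 0.1% parasitemia final; RPMI 1640 + 0.5% Albumax; 37 C, 5% CO2, one generation; luminescence read-out, lower signal = inhibition.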
HCMV inh – inhibitors of human cytomegalovirus. HFF cells, HCMV-luciferase reporter, 72 h; hits give low values. activity change, negative = inhibition, % at 57.5 µM. hit rate 4.5% among 410,000. AID 1259415; in the data active = activity change below about -60%; inconclusive = no clear call, values can overlap the other calls; inactive = above about -39%; also: % is scaled to controls: 0 for no effect and ±100 for the full control effect
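Compounds were evaluated in HFFs infected with an HCMV luciferase reporter virus (MOI 1 PFU/cell). Luciferase in lysates collected 72 h post infection served as the replication measure.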
An asterisk follows results filed as active; ? = inconclusive; nt = no result shown; [ ] = another dose, or the depositor's remark. An excerpt weighted towards active compounds, which were near 15% of everything screened. Unless noted, calls follow the shape of the dose curve; as a rule, active = well fitted curve in the direction sought with a large enough effect; inconclusive = small, poorly fitted or top-dose-only effect, or another doubt; inactive = no such curve, though single readings can be large; an effect the other way counts as inactive or inconclusive.

SMILES	Pf growth 96h	HCV inhibitor	SARS PLpro yeast	Sm TGR inh	Pf growth 48h	HCMV inh
COC(=O)C1=C(C)NC(=S)NC1c1ccc(-c2cc(Cl)ccc2Cl)o1 (centres undefined)	?	?	-2%	13µM*	12µM*	-13
CCn1c(C(=O)OC)cc2c1ccn2-c1ccc(F)cc1	nt	4.5µM*	-37%	0%	11%	70
O=C(CSc1ncc(-c2ccccc2)[nH]1)Nc1ccccc1	nt	-6%	3%	-3%	7%	?
COc1cccc(/C=N/c2nc3ccccc3[nH]2)c1O	-23%	2%	5%	-18%	-3%	24
Cc1ccc(C)c(Cn2c(C(=O)OC(C)C)cc3c2ccn3C)c1	0%	-5%	-25%	17%	?	-37
O=C1CCCCc2sc(Br)c([N+](=O)[O-])c2N1	0%	?	-1%	0.79µM*	0%	-27
O=C1CC(SCc2nc3ccccc3[nH]2)C(=O)N1c1ccc(F)c(Cl)c1 (centres undefined)	9%	14%	-49%	40µM*	nt	-9
COCOCCn1cc(CN2CCS(=O)(=O)N(Cc3ccc(-c4ccccc4)cc3)C(C(C)C)C2=O)nn1 (centres undefined)	nt	nt	nt	nt	nt	-3
COc1cc(-c2noc(C)c2C#Cc2ccccn2)cc(OC)c1OC	?	?	-3%	35µM*	5%	-18
CC12COC3(P(=O)(c4ccccc4)c4ccccc4)CC1CCC23CP(=O)(c1ccccc1)c1ccccc1 (centres undefined)	0.93µM*	15%	-1%	-7%	1.2µM*	-40
Cc1ccc(C)c(NC(=O)CN(C)C(=O)c2cc3ccccc3o2)c1	3.3µM*	11%	0%	0%	2.3µM*	10
S=C(Nc1ccccc1)Nc1ccc(OCc2ccc(Cl)cc2Cl)cc1	?	?	-3%	1%	5.9µM*	-80*
Brc1cccc2sc(N3CCCC3)nc12	95%	16%	-3%	13%	49%	-9
Cc1nnc2n(C3CCCCC3)c(=O)c3c4c(sc3n12)COC(C)(C)C4	?	10%	4%	40µM*	?	-28
CCc1cccc2c(C(=O)CSc3nnc(-c4ccncc4)n3C)c[nH]c12	10µM*	-9%	-1%	3%	?	-17
COc1ccc(CC(=O)NCc2ccco2)cc1OC	nt	16%	3%	?	-2%	17
CCN(CC)c1ccc(/C=C(\C#N)C(N)=O)cc1	1%	4%	-2%	-8%[57.1 µM]	98%	16
CCc1ccc(CN(C)C(=O)c2ccc3c(c2)OCCO3)cc1	-7%	-11%	-2%	10%	10%	26
CCOC(=O)c1cc(-c2ccncc2)nc2c1c(C)nn2-c1ccccn1	13µM*	7.9µM*	0%	1%	5.9µM*	-10
Cc1[nH]c2ccc(-c3nnc(SCC(=O)c4ccc(F)cc4)o3)cc2c1C	?	-22%	-5%	5%	5%	?
CCOc1ccc2nc(N3CCCC(C(=O)Nc4ccc(OC)c(Cl)c4)C3)sc2c1 (centres undefined)	nt	nt	nt	2%	nt	38
COC(=O)C1=C(c2ccc(-c3ccccc3)c(F)c2)C[C@@H]2CC[C@H]1N2C(=O)NCC1CC1	?	?	-3%	-15%	4.7µM*	-39
CN(C)c1cccc(/C=C(\C#N)c2ccccc2)c1	193%	11µM*	-6%	6%	237%	32
Cn1c(O)c(/C=N/NC(=O)c2ccncc2)c(=O)n(C)c1=S	16%	8%	-2%	20µM*	-12%	119
Cc1ccc(CNC(=O)CSCc2cccc(F)c2)cc1	0%	-3%	-2%	3%	86%	20
SMILES	Pf growth 96h	HCV inhibitor	SARS PLpro yeast	Sm TGR inh	Pf growth 48h	HCMV inh
O=C(NCCOc1ccccc1)c1cncc(Br)c1	121%	-8%	-5%	7%	nt	11
Cc1ccc(-c2cc(-c3ccccc3)cc(-c3ccccc3)[n+]2-c2ccc(C(=O)O)cc2)cc1	?	-7%	-20%	0%	?	-17
COc1c(Cl)cc(Cl)cc1C(=O)Nc1ccc(CN2CCCCC2)cc1	32%	-26%	1%	nt	?	-20
O=C(NCc1ccccn1)c1ccc(Br)s1	nt	16%	-1%	-8%	3.7µM*	37
COc1ccc(-c2cc(C(F)(F)F)nc(N3CCN(Cc4ccccc4)CC3)n2)cc1OC	69%	-18%	3%	9%	10µM*	11
O=C(OCC(=O)c1ccc(Cl)cc1Cl)c1ccccn1	nt	1%	-1%	nt	nt	-19
O=C(Nc1ccc2c(c1)nc1n2CCN(C2CCCCC2)C1)NC1CCCCC1	0%	nt	0%	13µM*	4%	nt
CC(=O)Nc1ccc(N=NN2CCOCC2)cc1	39%	9%	11µM*	8.9µM*	17%	-39
CCOC(=O)C1(Cc2ccc(Cl)cc2)CCN(CCCn2cccn2)CC1	96%	3.2µM*	1%	-2%	-19%	-62*
O=C(O)C1CCC(=O)N1Cc1ccccc1Cl (centres undefined)	10µM*	3%	-1%	-10%	1%	8
CCC(C)NC(=O)CCC(=O)Nc1ccc2nc(N3CC(C)CC(C)C3)cc(C)c2c1 (centres undefined)	5.9µM*	?	0%	-1%	9.3µM*	-23
Cc1cccc(NC(=S)N(Cc2cccs2)Cc2cc3cc(C)cc(C)c3[nH]c2=O)c1	?	?	1%	7%	-16%	56
C/C(=N\NC(=O)CSc1nc2ccccc2s1)c1ccco1	21%	-5%	6%	9%	45%	10
C/C(=N\Nc1nc(N2CCCCC2)nc(N2CCOCC2)n1)c1cccs1	17%	10µM*	0%	8%	-10%	-26
Cc1conc1NC(c1cccs1)c1ccc2cccnc2c1O (centres undefined)	6.6µM*	nt	-37%	?	1.9µM*	nt
COc1ccc(NCC(=O)Nc2cccc(C(F)(F)F)c2)cc1S(=O)(=O)N1CCOCC1	nt	?	0%	nt	nt	-12
O=C(NC(=S)Nn1cnnc1)c1cccc(Br)c1	10%	4%	0%	-21%	14%	9
CCCCn1c(C)c(C(=O)O)c2cc(OC)ccc21	120%	1%	-1%	1%	6%	-7
CCCCn1c(N)c(N(CC(C)C)C(=O)CN2C(=O)NC3(CCC(C(C)(C)CC)CC3)C2=O)c(=O)[nH]c1=O (centres undefined)	nt	-14%	nt	nt	nt	-17
Cc1ccc(Cc2c(-c3cccc(Cl)c3)nc3c(C)cc(Br)cn23)cc1	nt	nt	nt	nt	nt	40
COc1ccc(C2=NCC(=O)N(CC(=O)NCc3ccco3)c3sc4c(c32)CCCC4)cc1OC	?	-23%	-1%	22µM*	?	?
COC(=O)C1=C(c2cccc(OCc3ccccc3)c2)C[C@@H]2CC[C@H]1N2C(=O)NCc1ccccc1OC	?	?	-4%	1%	7.4µM*	-88*
CCCS(=O)(=O)N1CCC(C(=O)NC2CCCC(C)C2C)CC1 (centres undefined)	9.3µM*	12%	0%	6%	17%	-8
